High-throughput results (PubChem BioAssay)
ALDH1A1 inh-1 – ALDH1A1 (human) enzyme inhibition. actives 7.3% (n = 220,000). P00352. Purified ALDH1A1, NADH fluorescence, propionaldehyde substrate. Potency, µM (highest dose often 75.3 µM), for the others: at the top dose activity, negative = inhibition, usual class: inhibitors;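 note: potency is the fitted concentration of half-maximal effect; plate controls were no enzyme wells and a reference inhibitor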
Target sequence (P00352 whole entry, looked up): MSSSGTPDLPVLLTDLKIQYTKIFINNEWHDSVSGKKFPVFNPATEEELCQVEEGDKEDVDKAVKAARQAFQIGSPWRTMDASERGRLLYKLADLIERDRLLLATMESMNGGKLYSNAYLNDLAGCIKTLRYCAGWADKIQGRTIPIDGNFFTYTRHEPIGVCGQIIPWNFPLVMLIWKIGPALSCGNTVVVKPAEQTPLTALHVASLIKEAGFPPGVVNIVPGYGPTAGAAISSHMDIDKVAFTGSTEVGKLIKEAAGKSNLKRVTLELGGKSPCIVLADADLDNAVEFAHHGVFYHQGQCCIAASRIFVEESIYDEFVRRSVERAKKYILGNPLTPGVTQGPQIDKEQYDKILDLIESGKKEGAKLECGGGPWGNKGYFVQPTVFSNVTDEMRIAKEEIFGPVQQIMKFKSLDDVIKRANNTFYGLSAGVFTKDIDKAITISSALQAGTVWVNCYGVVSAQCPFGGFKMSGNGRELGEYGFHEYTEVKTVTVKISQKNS
HPGD block – HPGD (human) dehydrogenase inhibition; P15428; purified HPGD, NADH fluorescence kinetic, PGE2 substrate; Potency, µM, without a hit: at the top dose activity change, negative = inhibition, usual class: inhibitors; actives 4.3% (n = 150,000); note: potency is the fitted concentration of half-maximal effect; % is set by controls: 0 for no effect and ±100 for the full control effect
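NADH formation kinetics: reaction with 30 uM PGE2 and 1 mM NAD+ (final), 20 nM enzyme, Tris-HCl pH 8 with Tween 20, after 15 min compound preincubation at room temperature. Fluorescence change, last versus first of five reads.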
Luc counter – Kinase-Glo luciferase inhibition (counter-screen) | actives 0.28% (n = 200,000) | Potency, µM (top dose mostly 38.3 µM), for the others: at the highest dose activity change, negative = inhibition, usual class: inhibitors | Q27757 | Kinase-Glo luciferase, ATP luminescence, 8 min; active = well fitted inhibition curve with a large enough effect; inconclusive = small, poorly fitted or top-dose-only effect; note: potency is the fitted concentration of half-maximal effect; % is set by controls: 0 for no effect and ±100 for the full control effect; nearly all actives have a fitted effect of over 60% in size
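Compound is pinned into ATP-containing buffer (10 uM ATP, imidazole pH 7.2, 7 mM MgCl2). Kinase-Glo luciferase reagent is then added. Light output is recorded following an 8-min room-temperature incubation.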
LMNA splice mod – LMNA splicing modulation | HeLa LMNA splicing GFP/RFP minigene ratio, 48 h | Potency, µM (series often up to 46.1 µM), inactives show at the top dose ratio change, negative = inhibition, hits mostly inhibitors | actives 0.01% (n = 200,000) | AID 1487; active = well fitted inhibition curve with a large enough effect in the signal ratio, with a control signal flat, not every such curve was filed as active; inconclusive = small, poorly fitted or top-dose-only effect, or effect the other way, or a change in a side signal; the % refers to the signal ratio; note: potency is the fitted concentration of half-maximal effect; % is set by controls: 0 for no effect and ±100 for the full control effect
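Read-out is the ratio of GFP to DsRed2 object intensity, acquired by 488 nm laser-scanning cytometry on HeLa lamin A-EGFP minigene reporter cells. Compound incubation 48 hrs at 37 °C in Opti-MEM with 2% FBS; DMSO 0.5% final.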
PNC assembly inh – blocks assembly of the perinucleolar compartment; PC3M PTB-GFP, PNC prevalence imaging, 16 h; stronger effect = lower value; activity change (PNC), negative = inhibition, % at 10 µM; actives 3.1% (n = 140,000);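 active = readout at or below -70, meaning at least 70% loss of cells showing the perinucleolar compartment, a nuclear body marking cancer cells; inconclusive = readout between -30 and a set limit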;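 note: plate controls were DMSO wells for no effect and camptothecin positive control wells for full effect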
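PC3M cells stably expressing PTB-GFP, 750–1000 cells/well, treated 16 h at 37 °C with compound (23 nl of library stock), in duplicate. After paraformaldehyde fixation and Hoechst stain, imaged at 20x; PNC prevalence scored by image analysis.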
HPGD inh conf – confirmation of human HPGD inhibitors. shares compounds with HPGD block. recombinant HPGD, NADH fluorescence, PGE2 substrate. Potency, µM (top dose mostly 57.1 µM), inactives show top-dose activity change, negative = inhibition, most hits filed as inhibitors. actives 90% (n = 90). AID 2429; calls by dose curve
ALDH1A1 inh-2 – Confirms inhibition of human ALDH1A1 with counterscreen; shares compounds with ALDH1A1 inh-1; purified ALDH1A1, NADH fluorescence, propionaldehyde/NAD+; Potency, µM (highest dose often 57.1 µM), inactives show at the highest dose activity change, negative = inhibition, most hits filed as inhibitors; actives 90% (n = 90); AID 493210; calls by dose curve
* hit, by the source's call; ? = inconclusive; · = no result given; [ ] = remark or other dose. Most compounds without a hit are left out; they make up all but 10% or so of the library. Unless noted, calls come from the whole dose curve; as a rule, active = well fitted inhibition curve with a large enough effect (not every such curve was filed as active); inconclusive = small, poorly fitted or top-dose-only effect, or another doubt; inactive = no such curve, though single readings can be large or run the other way.

SMILES	ALDH1A1 inh-1	HPGD block	Luc counter	LMNA splice mod	PNC assembly inh	others
C[C@]12N[C@@H](Cc3ccccc31)c1ccccc12	-2.4%	-1.0%	-0.1%	-3.2%	·
C/C=C/C=O	-2.3%	-3.9%	·	·	·
CCN(CC)C(=O)c1ccc(NC(=O)CSc2nnnn2-c2cc(OC)ccc2OC)cc1	8.91µM*	8.91µM*	-2.1%	-12.4%	42.0
O=C1NC(=O)N(Cc2ccccc2Cl)C(=O)/C1=C/N1CCOCC1	-11.1%	-18.1%	4.4%	-1.2%	33.9
O=P1(NCc2ccco2)COc2ccccc2OC1	0.3%	1µM*	-7.0%	0.5%	-12.7	HPGD inh conf=1µM*
Cc1[nH]c2ccccc2c1/C=N/O	-9.0%	12.6µM*	-4.7%	16.6%	-85.9*
CCCN1CCC[C@@H]2Cc3n[nH]cc3C[C@H]21	-3.6%	-12.6%	-5.3%	?	·
COC1=CC(=O)O[C@@H](/C=C/c2ccc3c(c2)OCO3)C1	25.1µM*	-6.2%	·	·	·
Fc1ccccc1CNC1CN2CCC1CC2 (stereo not drawn)	4.3%	·	-1.4%	7.7%[46 µM]	·
CCCCn1c(O)c(C=NCCCn2ccnc2)c(=O)[nH]c1=O	17.8µM*	-13.8%	-1.0%	4.6%	4.2
c1ccc2c(c1)CC1CNCc3cccc(c31)S2 (stereo not drawn)	0.9%	-1.7%	-4.4%	-0.1%	-116.9*
O=C1C=CC(=O)c2c1ccc1c2ccc2ccccc21	0.316µM*	11.2µM*	-0.8%[17.1 µM]	?	·	ALDH1A1 inh-2=0.316µM*
C=C1C([C@@]2(C)C(OC(C)=O)CC(=O)O[C@@](C)(COC(C)=O)C2CC(=O)OC)C(OC=O)C(OC(=O)C(OC(C)=O)C(C)CC)[C@]2(C)C(c3ccoc3)CC(=O)C12O (stereo partly drawn)	-2.2%	-11.6%	-6.4%	·	·
O=P1(NC2CCCC2)COc2ccccc2OC1	-9.3%	0.0708µM*	10.6%	-6.9%	-25.8	HPGD inh conf=0.159µM*
CCOC(=O)c1c(C)n(COCCO)c2ccc(O)cc12	1.9%	-20.2%	-1.5%	-6.6%	?
CC(=O)Nc1ccccc1OC(=O)N(C)C	-2.5%	-10.2%	0.7%	-3.7%	-5.3
O=C1NC(=O)C(=Cc2coc3ccccc3c2=O)C(=O)N1	3.55µM*	·	-3.6%	·	·
CCOCCOC(C)=O	?	-10.6%	·	·	·
O=[N+]([O-])c1ccc(-c2[se]c3ccccc3c2I)cc1	?	-25.3%	-4.3%[39.9 µM]	·	·
O=S(=O)(Cl)c1ccccc1	?	-11.2%	·	·	·
